The values that follow come from PubChem BioAssay.

For orientation: viability means a read-out of living cells in per cent, often relative to untreated cells. As usually defined, the AC50 is the concentration giving half of the maximal activity seen. As a reminder, the IC50 is the point on the concentration scale where inhibition reaches its midpoint. In general, remaining activity refers to the signal under treatment as a percentage of the control signal.

Molecules are shown by their SMILES. Values joined by “and” are separate entries in the source; they are usually repeats but may differ in a detail not shown here. Identical values can stand only once. Inconclusive results are not listed. Active and inactive are the calls of the source.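 The calls were made as follows, unless noted: active = compound that reduces growth-factor-driven endothelial tube area in a mixed cell culture, no cutoff stated; inactive = the rest.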

The nature of test [1]: P. berghei load reduction in hepatocytes – cell-based, HepG2, luciferase luminescence, HepG2 viability, primary screen (AID 624349; in the data active = parasite load remaining mostly below about 12%, no sharp cut-off; inactive = mostly above about 10%;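 also: 100% = mean of DMSO negative control wells on the same plate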). The conditions noted are these: P. berghei liver stage in HepG2, luciferase luminescence, concentration not given here; parasite load remaining: stronger effect = lower value; viability: measured here: HepG2 viability without parasites.
Test [2] can be described thus: Wnt pathway potentiators raising nuclear beta-catenin – imaging, WNT3A-conditioned medium, mouse C2C12, NPC library, primary screen (AID 1117326; in the data active = nuclear beta-catenin stimulation mostly above about 4.2%, no sharp cut-off; inactive = mostly below about 10%). The conditions noted are these: stronger effect = higher value.
Test [3] in a line: stimulators of insulin release from INS-1E, primary screen, cell-based, 5 mM glucose, NPC library (AID 1117329;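 active = compound raises insulin release from rat beta cells at 5 mM glucose, no numeric limit stated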). The settings on record: rat INS-1E insulin secretion, at 10 µM, stronger effect = higher value.
Test [4] is described as follows: growth inhibition of GSK3B-pretreated HCT116 cells – cell-based, CellTiter-Glo, 0.2 to 20 µM (AID 1117336;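 active = compounds lowering colon cancer cell viability after pretreatment blocking the GSK3B kinase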). The conditions noted are these: HCT116 viability after GSK3B inhibitor, at 20 µM, stronger effect = higher value. Background: In ATP-based viability assays light output follows the ATP content of the culture.
The nature of test [5]: inhibition of endothelial tube formation, primary screen, imaging, VEGF stimulated, CD31 staining, tube area, NPC library (AID 1117340). The settings on record: VEGF-stimulated ADSC/ECFC co-culture, at 10 µM, stronger effect = higher value.
Test [6] is described as follows: GLP1 release stimulators, primary, NCI-H716, NPC library (AID 1117341;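 active = compound raises GLP1 secretion from the human gut endocrine cells, with no numeric limit stated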). The conditions noted are these: NCI-H716 cells, at 10 µM, stronger effect = higher value.
The nature of test [7]: HCT116 colon cancer cell growth inhibition, primary screen, CellTiter-Glo luminescence, NPC library (AID 1117342;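 active = compounds that lower survival of HCT116 colon cancer cells in the luminescence readout, no numeric limit stated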). The settings on record: at 20 µM (top of the series).
Test [8] in a line: reduced SW480 viability measured with CellTiter-Glo, NPC library, primary (AID 1117343;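 active = compounds that lower viability of the colon cancer cells in the luminescence readout, with no numeric limit stated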). The settings on record: CellTiter-Glo luminescence; at 20 µM (top of the series) unless noted.
A short description of test [9]: NPC library primary testing for decreased DLD-1 cell viability via CellTiter-Glo (AID 1117346;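 active = compounds that lower survival of DLD-1 colon cancer cells in the luminescence readout, no cutoff given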). The conditions noted are these: DLD-1 viability, CellTiter-Glo luminescence; at 20 µM (top of the series).
A short description of test [10]: viability loss in pontine glioma line – cell-based, SU-DIPG-XVII, MIPE5.0, CellTiter-Glo, qHTS, dose response (AID 1347060; cut-off not given, nearly all actives have AC50 up to about 26 µM;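 as to AC50: cells exposed to compound for 48 hours before viability readout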). The settings on record: CellTiter-Glo ATP luminescence.
Test [11] is described as follows: viability loss in pontine glioma line – cell-based, SU-DIPG-XIII, MIPE4.0, CellTiter-Glo, qHTS, dose response (AID 1347061; cut-off not given, nearly all actives have AC50 up to about 37 µM;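 also: cells exposed to compound for 48 hours before readout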). The conditions noted are these: CellTiter-Glo ATP luminescence.
Test [12] is described as follows: growth inhibition of DIPG cells – cell-based, MIPE4.0 library, CellTiter-Glo luminescence, qHTS (AID 1347066; cut-off not given, nearly all actives have AC50 up to about 30 µM;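 also: cells exposed to compound for 48 hours before readout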). The conditions noted are these: SU-DIPG-VI viability, CellTiter-Glo ATP luminescence.
Test [13] is described as follows: growth inhibition of DIPG cells – cell-based, MIPE5.0 library, qHTS (AID 1347068; cut-off not given, nearly all actives have IC50 up to about 30 µM;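 as to IC50: cells exposed to compound for 48 hours before viability readout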). The conditions noted are these: SU-DIPG-XXV viability.
Test [14] in a line: viability loss with induced miR-34 in A549 – imaging, A549 dox-inducible miR-34, nuclei and caspase counts, primary screen (AID 1347080;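 active = compounds whose cell count with miR-34 switched on is under 0.7 times the count with it off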). The conditions noted are these: A549 miR-34 inducible, Hoechst nuclei count, 48 h.
The nature of test [15]: MELAS cybrid and Rieske KO viability enhancers – cell-based, MELAS cybrids, Rieske KO mouse fibroblasts, CellTiter-Glo, primary screen (AID 1508586;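 active = mean z-score across replicates of 1.96 or higher in either the MELAS or the Rieske mutant cell line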;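 also: z relative to plate mean and SD of compound and empty wells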). The conditions noted are these: low glucose.
Test [16] can be described thus: galactose survival enhancers in mitochondrial complex I cybrids – cell-based, galactose medium, ATP luminescence, primary screen (AID 1645843;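 active = z-score of at least 1.8 in each of two replicates, scored against plate mean and spread of sample wells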;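 also: positive z means more ATP and so rescue of galactose-driven cybrid death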). The settings on record: complex I mutant cybrid cells, 72 h, stronger effect = higher value.
The target in test [17] is NAD(+) hydrolase SARM1 (Homo sapiens) (UniProt Q6SZW1). As to the kind of experiment: blocking NAD cleavage by SARM1 SAM-TIR – cell lysate, NAD-Glo luminescence (AID 1508614;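 active = compound whose remaining NAD level is above about 45 nM, limit read from the data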;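 also: higher remaining NAD means stronger inhibition of SARM1 NADase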). The conditions noted are these: SAM-TIR HEK293T lysate NADase, at 1 µM, stronger effect = higher value.
Test [18] has as its system Aerobactin synthetase IucA (Klebsiella pneumoniae). Description: inhibition of K. pneumoniae IucA enzyme – biochemical, Tocris library, absorbance (AID 1345561; call rule not given here;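 also: 100% = enzyme without compound and 0% = no enzyme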). The conditions noted are these: purified IucA enzyme assay, absorbance (OD) read-out; stronger effect = lower value;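 tested at 8 µM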.
The mark [19] stands for this setting: stronger effect = lower value, cell number ratio, induced over uninduced.
Where [20] appears, read: measured here: relative caspase fold change +Dox/-Dox.
The mark [21] stands for this setting: measured here: total cells with miR-34 induction, stronger effect = lower value.
Where [22] appears, read: measured here: total cells without miR-34 induction.

Sequence of NAD(+) hydrolase SARM1 (Homo sapiens) (Q6SZW1 whole entry, looked up): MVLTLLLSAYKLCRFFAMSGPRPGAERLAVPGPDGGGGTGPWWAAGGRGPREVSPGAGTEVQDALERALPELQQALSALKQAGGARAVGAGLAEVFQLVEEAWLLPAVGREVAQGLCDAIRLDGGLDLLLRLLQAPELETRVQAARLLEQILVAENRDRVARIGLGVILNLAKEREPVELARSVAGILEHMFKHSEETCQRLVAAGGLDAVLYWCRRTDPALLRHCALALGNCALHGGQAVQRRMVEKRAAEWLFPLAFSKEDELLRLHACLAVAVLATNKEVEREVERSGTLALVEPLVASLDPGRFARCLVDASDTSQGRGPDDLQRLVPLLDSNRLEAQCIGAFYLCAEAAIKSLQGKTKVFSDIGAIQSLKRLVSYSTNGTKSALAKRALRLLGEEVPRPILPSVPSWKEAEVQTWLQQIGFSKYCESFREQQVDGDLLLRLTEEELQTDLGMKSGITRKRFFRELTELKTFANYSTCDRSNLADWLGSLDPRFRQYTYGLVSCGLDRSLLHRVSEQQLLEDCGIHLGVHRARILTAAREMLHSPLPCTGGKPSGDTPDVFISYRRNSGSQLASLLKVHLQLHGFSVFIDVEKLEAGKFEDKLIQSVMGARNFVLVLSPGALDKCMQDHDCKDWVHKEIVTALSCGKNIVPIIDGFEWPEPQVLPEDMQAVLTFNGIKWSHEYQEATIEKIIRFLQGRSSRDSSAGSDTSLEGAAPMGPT

Regarding `COC(=O)C1=C(C)NC(C)=C(C(=O)OCCCN2CCC(c3ccccc3)(c3ccccc3)CC2)C1c1cccc([N+](=O)[O-])c1` (stereo unspecified), the parasite load remaining in [1] was 29% (inactive). In test [1], this compound displayed a viability of 90.5%. Also, the nuclear beta-catenin stimulation in test [2] (at 10 µM) was -0.8% (inactive); in test [2] (stimulation, at 2 µM), 9.4%. Besides, the insulin secretion stimulation in test [3] is -1.1% (inactive). Further, in test [4], the viability decrease was 110% (active). The tube area decrease in test [5] is 109% (active). Further, in test [6], the GLP1 secretion stimulation is -3.2% (inactive). In test [7], the inhibition of viability is 112% (active). The viability decrease (inhibition) is 134% (active) in test [8] and 101% (active) in test [9]. In addition, the AC50 in test [10] is 10.5 µM (active). Moreover, the compound was called inactive in [11] and in test [12]. The IC50 in test [13] was 7.42 µM (active). The fold change in test [14] (setting [19]) is 1.31 (inactive) and 0.96 (inactive); in test [14] (setting [20]), 0.733 and 0.821. The cell count is 498 and 6520 in [14] (setting [21]); 380 and 6800 in test [14] (setting [22]). In addition, the z-score was -1.1 (inactive) in test [15] (MELAS cybrid survival, CellTiter-Glo 48 h, stronger effect = higher value); -0.158 in [15] (Rieske KO mouse fibroblast survival, CellTiter-Glo 72 h); -2.25 (inactive) in test [16].

With `CSCC[C@H](NC(=O)[C@H](Cc1c[nH]c2ccccc12)NC(=O)CCNC(=O)OC(C)(C)C)C(=O)N[C@@H](CC(=O)O)C(=O)N[C@@H](Cc1ccccc1)C(N)=O`, the nuclear beta-catenin stimulation in [2] (at 10 µM) is 0.1% (inactive); in [2] (stimulation, at 2 µM) it was 1.3%. In addition, in test [3], the insulin secretion stimulation is 0.8% (inactive). Moreover, the viability decrease in [4] was -19% (inactive). In test [5], the tube area decrease was 5.2% (inactive). In test [6], the GLP1 secretion stimulation was 0.3% (inactive). For the same compound, in test [7], the inhibition of viability was -11.9% (inactive). Besides, the viability decrease (inhibition) in [8] was 23.6% (inactive); in test [9], -23.3% (inactive). For the same compound, the compound was classed as inactive in [10], in test [12] and in test [13]. The AC50 in test [11] is 0.935 µM (active). For the same compound, the remaining NAD in test [17] was 10 nM (inactive).

Turning to `O=C(O)Cc1ccc(OCCNC[C@H](O)c2ccccc2)cc1`, the nuclear beta-catenin stimulation in [2] (at 10 µM) was 23.3% (inactive); in test [2] (stimulation, at 2 µM) it was -5%. Further, the insulin secretion stimulation in test [3] was 0.6% (inactive). In addition, the viability decrease in test [4] is -5.3% (inactive). For the same compound, in test [5], the tube area decrease was -9.4% (inactive). In addition, the GLP1 secretion stimulation in test [6] is -0.5% (inactive). Also, in [7], the inhibition of viability is -1.1% (inactive). The viability decrease (inhibition) in test [8] is 8.4% (inactive); in test [9], 19.5% (inactive). Also, the remaining activity in test [18] was 103% (inactive). The fold change in test [14] (setting [19]) is 0.89 (inactive); in test [14] (setting [20]), 2.1. Besides, the cell count in test [14] (setting [21]) stood at 8910; in test [14] (setting [22]) it was 10000. The z-score in test [16] was 0.015 (inactive).

With `CC(C)OC(=O)c1cc2c(OCC(O)CNC(C)(C)C)cccc2[nH]1` (stereo unspecified), the nuclear beta-catenin stimulation in test [2] (at 10 µM) was 0.4% (inactive); in test [2] (stimulation, at 2 µM) it was 5.8%. Further, in [3], the insulin secretion stimulation is 13.3% (inactive). Moreover, the viability decrease in test [4] is 9.2% (inactive). In addition, the tube area decrease in test [5] is 1.9% (inactive). In test [6], the GLP1 secretion stimulation is 4.8% (inactive). In addition, in [7], the inhibition of viability was 40.5% (active). For the same compound, the viability decrease (inhibition) in test [8] was 58.6% (active); in test [9], 7.6% (inactive). Further, the remaining activity in [18] is 116% (inactive). The fold change in test [14] (setting [19]) is 0.915 (inactive); in [14] (setting [20]), 0.769. The cell count in test [14] (setting [21]) was found to be 9290; in test [14] (setting [22]) it was 10200. For the same compound, in test [16], the z-score was -0.48 (inactive).
